# Screening results from PubChem BioAssay.
# Rows were chosen to be rich in hits. Some 19% of all compounds tested hit in one or more screens of this group.
# TGFb SMAD3 inh = TGF-b pathway inhibition | HepG2 CAGA-GFP TGF-b/SMAD3 reporter, GFP fluorescence, 18 h; TGF-beta stimulated, 500 pg/mL final | Potency, µM (doses to about 46.1 µM), for the others: at the highest dose activity, negative = inhibition, hits mostly inhibitors | 1.2% of 410,000 active; further: potency means the concentration at half of the fitted maximal effect; on the % scale 0 is the no-effect control and ±100 the full control effect; nearly all actives have a fitted effect of over 65% in size
#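 Per well, imaged GFP fluorescence of HEPG2 CAGA-GFP cells gives the signal; cells get compound, then TGF-beta (500 pg/mL final), 18 h at 37 degrees C; %Activity versus -TGF-beta and +DMSO controls.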
# HepG2 viability = kills HepG2 cells in TGF-b inhibitor counter-screen; HepG2 CAGA-GFP viability, ATP luminescence, 18 h; 0.76% of 410,000 active; AID 588856; Potency, µM (highest dose often 46.1 µM), for inactives: top-dose activity change, negative = cytotoxicity, actives largely listed as cytotoxic; further: potency means the concentration at half of the fitted maximal effect
#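 HepG2 CAGA-GFP cells (1000/well, DMEM with 1% FBS) received compound, then TGF-beta at 500 pg/mL final, and were incubated 18 hours at 37 degrees C. Viability was read by CellTiter-Glo luminescence. Media-only wells were set as complete cell-killing and DMSO as no toxicity.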
# ASM inhibitor = blocks human secretory acid sphingomyelinase; P17405; Potency, µM (top dose mostly 57.5 µM), inactives show top-dose activity change, negative = inhibition, usual class: inhibitors; 0.006% of 340,000 active; placental ASM, HMU-PC fluorogenic substrate, 60 min; further: potency means the concentration at half of the fitted maximal effect
# Target sequence (P17405 47-631 limits assumed): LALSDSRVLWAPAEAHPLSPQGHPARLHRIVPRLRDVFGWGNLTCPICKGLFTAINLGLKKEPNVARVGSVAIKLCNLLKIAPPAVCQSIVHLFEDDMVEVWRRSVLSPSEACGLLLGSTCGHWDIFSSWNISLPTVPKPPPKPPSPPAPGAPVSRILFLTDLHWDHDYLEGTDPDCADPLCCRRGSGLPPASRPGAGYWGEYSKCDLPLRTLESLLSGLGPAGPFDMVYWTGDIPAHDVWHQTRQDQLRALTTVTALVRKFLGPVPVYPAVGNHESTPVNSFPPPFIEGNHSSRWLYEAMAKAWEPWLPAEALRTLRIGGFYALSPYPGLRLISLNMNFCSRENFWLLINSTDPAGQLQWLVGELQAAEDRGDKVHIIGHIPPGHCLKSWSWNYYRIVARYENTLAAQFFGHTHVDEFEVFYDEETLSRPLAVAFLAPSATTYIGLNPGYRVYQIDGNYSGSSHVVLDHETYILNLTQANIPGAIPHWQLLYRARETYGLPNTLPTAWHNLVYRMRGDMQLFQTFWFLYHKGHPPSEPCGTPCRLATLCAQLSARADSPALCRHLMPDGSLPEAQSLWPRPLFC
#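 Human placenta-derived ASM enzyme was preincubated with compound for 10 minutes at room temperature, then given fluorogenic substrate HMU-PC0 (9 uM final) for 60 minutes at 37 °C; a pH 10 stop preceded fluorescence reading at Ex 386/Em 447 nm.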
# DT40 TDP1 CPT = growth inhibition of DT40 Tdp1-/-;hTDP1 cells with camptothecin (screen for TDP1 inhibitors) | chicken DT40 Tdp1-/-;hTDP1 cells + 20 nM CPT, ATP luminescence, 48 h | Potency, µM (highest dose often 46.2 µM), for the others: top-dose activity change, negative = growth inhibition, hits mostly inhibitors | 12% of 420,000 active; further: potency means the concentration at half of the fitted maximal effect; on the % scale 0 is the no-effect control and ±100 the full control effect; nearly all actives have a fitted effect of over 55% in size
#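 Chicken DT40 Tdp1-/- cells complemented with human TDP1, 400 cells/well, exposed to compounds plus 20 nM camptothecin for at least 48 h at 37 C; viability read as ATP content by CellTiter-Glo luminescence.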
# IL1B secr inh = inflammasome signaling inhibition, IL-1 beta readout | activity change, % at 57.5 µM | 4.7% of 360,000 active | THP-1 LPS/ATP IL-1B secretion, AlphaLISA, 16 h; active compounds read low | AID 743279; in the data active means activity change below about -50%; inconclusive means mostly about -30% to -49%; further: on the % scale 0 is the no-effect control and ±100 the full control effect
#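 Secreted IL-1B measured by AlphaLISA bead assay after 16 h compound exposure of THP-1 cells; compounds (final up to 57.5 uM) added 1 h before LPS (250 ng/mL) and ATP (1.25 mM) stimulation; lower signal means less secretion.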
# DT40 TDP1 no CPT = qHTS for Inhibitors of human tyrosyl-DNA phosphodiesterase 1 (TDP1): qHTS in cells in absence of CPT | 15% of 420,000 active | Potency, µM (doses to about 46.2 µM), for the others: top-dose activity change, negative = growth inhibition, usual class: inhibitors | DT40 Tdp1-/- hTDP1 cells, no CPT, ATP luminescence, 48 h; further: potency means the concentration at half of the fitted maximal effect; on the % scale 0 is the no-effect control and ±100 the full control effect; nearly all actives have a fitted effect of over 55% in size
#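 Compound effects on proliferation are scored in DT40 Tdp1-/-;hTDP1 cells in the absence of CPT. ATP levels (CellTiter-Glo luminescence) are recorded after a ≥48 hr, 37 °C incubation.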
# * = called active by the depositor; i = inactive; ? = inconclusive; / = no result given. Unless noted, the call rests on the fitted dose curve; in most records, active means well fitted curve in the direction sought with a large enough effect; inconclusive means small, poorly fitted or top-dose-only effect, or another doubt; inactive means no such curve, though single readings can be large; an effect the other way counts as inactive or inconclusive.
SMILES,TGFb SMAD3 inh,HepG2 viability,ASM inhibitor,DT40 TDP1 CPT,IL1B secr inh,DT40 TDP1 no CPT
O=C(NCc1cccnc1)c1cc2nc(-c3cccs3)cc(C(F)(F)Cl)n2n1,11%,0%,68%,?,-67*,?
CN1CCN(C(=O)Cn2ncc3c4ccccc4n(Cc4ccc(F)cc4)c3c2=O)CC1,-20%,-33%,/,15µM*,/,7.3µM*
O=C(Nc1ccc(Cl)cn1)C1CCCN(c2ncnc3c2nc2n3CCCCC2)C1 (stereo unspecified),-7%,1%,-2%,21µM*,-10,21µM*
NNc1nc2c(F)cccc2s1,-13%,-7%,2%,?,5,15µM*
COc1ccc(C(=O)/C(Br)=C\C(=O)O)cc1,/,/,/,2.7µM*,/,?
COCC(=O)NC1CC2CCC(C1)N2C(=S)Nc1ccccc1C(=O)OC (stereo unspecified),9%,-7%,-1%,-2%,19,-4%
O=C1C=CN(Cc2ccccc2)C(c2ccccc2)C1 (stereo unspecified),14%,-28%,0%,?,-5,-27%
CCOC(=O)CSc1nnc2n(-c3ccccc3)c(=O)c3c4c(sc3n12)CC(C(C)(C)C)CC4 (stereo unspecified),?,11µM*,/,?,/,?
CCCN(CC(=O)Nc1ccccc1OC)C(=O)c1ccc2ncsc2c1,8%,-12%,1%,-9%,-18,9%
CC(=O)Nc1cc(-c2ccc(N(C)C)cc2)cn2c(-c3ccc(F)c(Cl)c3)cnc12,31%,1%,/,18µM*,-17,15µM*
CCOc1ncccc1C(=O)OCC(=O)NC(=O)c1ccccc1,13%,4%,-2%,-13%,20,16%
C[C@H]1CN([C@@H](C)CO)C(=O)CCCn2nncc2CO[C@H]1CN(C)C(=O)C1CC1,-1%,-2%,/,-10%,-15,?
NC(=O)c1ccc(NC(=O)Cc2cccs2)cc1,4%,2%,-1%,-13%,6,-3%
CCCN(Cc1cc2cc(OC)ccc2[nH]c1=O)C(=O)c1ccco1,-10%,-9%,71%,29µM*,4,16µM*
COc1ccc(CNC(=O)C(C)n2nc(C)c3c(C)n(-c4ccc(C)cc4)nc3c2=O)cc1 (stereo unspecified),?,-27%,2%,18µM*,-15,?
O=C(NCCC1=CCCCC1)c1cccc(S(=O)(=O)N2CCCCC2)c1,-22%,0%,-2%,?,0,23µM*
Cc1cccc(NS(=O)(=O)c2ccc(C(=O)NCC(c3ccco3)N3CCCCC3)cc2)c1C (stereo unspecified),-16%,-1%,-1%,?,?,23µM*
Clc1cccc(-c2nc(NCCCN3CCOCC3)c3ccccc3n2)c1,?,-43%,-3%,?,?,23µM*
CCCN(Cc1cc2cccc(C)c2[nH]c1=O)C(=O)c1cccc(OC)c1,-20%,-4%,-1%,?,-9,16µM*
CCCOc1ccc(CNC(=O)Cn2cc3c(n2)-c2c(oc(C(=O)N4CCOCC4)c2C)CC3)cc1,?,-27%,/,?,/,23µM*
C=CCn1cc(C(=O)NCCOC)c(=O)c2cc(S(=O)(=O)N3CCCCCC3)ccc21,?,10µM*,-2%,?,-17,?
Cc1ccc(C)c(Nc2nn3c(=O)c4ccc(C(=O)NCCc5ccccc5)cc4nc3s2)c1,11%,-2%,/,3.7µM*,/,8.2µM*
CCc1ccc(NC(=S)N(Cc2cccnc2)Cc2ccco2)cc1,0%,-27%,-1%,?,-67*,18µM*
COCc1ccc(CN2CCC(n3nccc3NC(=O)CCCc3ccccc3)CC2)o1,5%,2%,4%,1%,0,6%
O=C(O)CN1CCCC1=Nc1ccccc1,-3%,4%,-2%,-27%,28,4%
SMILES,TGFb SMAD3 inh,HepG2 viability,ASM inhibitor,DT40 TDP1 CPT,IL1B secr inh,DT40 TDP1 no CPT
CCCCCCN1CCN(C2CN(CCc3ccccc3)S(=O)(=O)C2)CC1 (stereo unspecified),-21%,-10%,/,?,-3,16µM*
COc1ccccc1CNC(=O)CNC(=O)c1ccc(Br)o1,15%,-1%,-2%,-2%,i,?
CCCNC(=O)c1onc(CSc2ccncc2)c1C(=O)NCCC,10%,-2%,0%,2%,-6,-7%
Cc1nc(SCC(=O)Nc2sccc2C(N)=O)c2c(C)c(C)sc2n1,0%,-37%,/,21µM*,19,?
C=C1CC2(CC(c3ccccc3)OC(c3ccccc3)C2)OC1=O (stereo unspecified),?,11µM*,-2%,1.8µM*,-115*,2.6µM*
Cc1ccc(C)c(NS(=O)(=O)c2ccc(-c3cnc(C4CC4)o3)cc2)c1,?,-50%,-15%,0.0058µM*,51,0.0052µM*
O=C(NNC(=O)c1ccc2[nH]c(=O)c(=O)[nH]c2c1)c1cccc(Br)c1,-1%,2%,3%,?,3,3%
Cc1ccccc1N(C(=O)Cn1nnc(-c2cccs2)n1)C(C(=O)NCCC(C)C)c1ccco1 (stereo unspecified),?,-5%,-3%,?,-51*,?
O=c1cc[nH]c2ccc(Cl)cc12,-7%,0%,1%,-15%,23,-17%
COc1ccc2c(c1OC)c(=O)n1c3ccc(OC(C)C(=O)NCCN4CCOCC4)cc3c3ccnc2c31 (stereo unspecified),25%,-24%,i,16µM*,?,23µM*
Cc1cc(Br)c2c(c1)C1(OCCO1)C(=O)N2,-1%,-11%,-1%,6%,6,1%
O=S(=O)(NCc1ccccc1)c1ccc(Br)c2nsnc12,0%,2%,-2%,4%,-72*,-26%
CS(=O)(=O)N1CCC2(CCCN(C(=O)Nc3cccc(F)c3)C2)CC1,/,/,/,15%,/,-1%
